Results filed as inconclusive are left out. A call without a number means that no potency is given here. Active and inactive are the calls of the source. Calls come from the whole dose curve.
assay: qHTS assay for small molecule agonists of the p53 signaling pathway - cell viability (AID 651633); conditions: p53RE-bla HCT-116 viability, ATP luminescence, 16 h; series mostly up to 83.3 µM;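 note: p53RE-bla HCT reporter cells with a stable beta-lactamase p53 reporter; nearly all actives have a fitted effect of over 30% in size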
Text: National Center for Advancing Translational Sciences [NCATS]
NIH Chemical Genomics Center [NCGC]
U.S. Environmental Protection Agency [EPA]
National Institutes of Environmental Health Sciences [NIEHS]
National Toxicology Program [NTP]
U.S. Food and Drug Administration [FDA]
p53, a tumor suppressor protein, is activated following cellular insult, including DNA damage and other cellular stresses. The activation of p53 regulates cell fate by inducing DNA repair, cell cycle arrest, apoptosis, or cellular senescence. The activation of p53, therefore, is a good indicator of DNA damage and other cellular stresses. […] The activation of the reporter gene under culture conditions can be detected by fluorescence intensity. This cell line was used to screen the Tox21 compound library in a 1536-well plate format and to identify agonists that activate the p53 signaling pathway.
Tox21 Assay Protocol Summary:
The p53RE-bla cells were dispensed at 4,000 cells/5 ul/well in 1536-well black wall/clear bottom plates using a Multidrop dispenser. After the assay plates were incubated at a 37 C/5% CO2 incubator for 5 hours, 23 nL of compounds dissolved in DMSO, positive controls or DMSO only was transferred to the assay plate by a pin tool. The plates were incubated at 37 C for 16 hours. After 1 uL of LiveBLAzerTM B/G FRET substrate was added using a Flying Reagent Dispenser, the plates were incubated at room temperature for 2 hours, and fluorescence intensity was measured by an Envision plate reader.
For cell viability readout that measures cytotoxicity, 4 ul/well of CellTiter-Glo reagent was added into the assay plates using a Flying Reagent Dispenser. After 30 min incubation at room temperature, the luminescence intensity in the plates was measured using a ViewLux plate reader.

Row | SMILES | Potency
1 | CNS(=O)(=O)Cc1ccc2[nH]cc(CCN(C)C)c2c1 | inactive
2 | O=C(O)[C@@H]1[C@H]2C[C@H]3c4[nH]c5ccccc5c4CCN3C[C@@H]2CC[C@@H]1O | inactive
3 | Nc1ccc(C(=O)Nc2ccccc2N)cc1 | inactive
4 | Nc1nc(CC(=O)O)cs1 | inactive
5 | c1ccc(OCc2ccc(CCCN3CCOCC3)cc2)cc1 | inactive
6 | CC(C)NCC(O)c1cc(O)cc(O)c1 (stereo not given) | inactive
7 | C=CC[N+]1([C@H]2C[C@H]3[C@@H]4CC[C@H]5C[C@H](OC(C)=O)[C@@H](N6CCCCC6)C[C@]5(C)[C@H]4CC[C@]3(C)[C@H]2OC(=O)CC)CCCCC1 | inactive
8 | NC(=S)N/N=C/c1cccnc1 | inactive
9 | O=C(O)Cc1sc(-c2ccccc2)nc1-c1ccc(Cl)cc1 | inactive
10 | Cc1cc(CC(=O)O)c(C)n1-c1ccc(Cl)cc1 | inactive
11 | Oc1ccc(C(O)CNCCCCCCNCC(O)c2ccc(O)c(O)c2)cc1O (stereo not given) | inactive
12 | Cn1c(=O)c2c(ncn2CC(O)CO)n(C)c1=O (stereo not given) | inactive
13 | CC/C(=C\C(=N/O)C(N)=O)C(C)[N+](=O)[O-] (stereo not given) | inactive
14 | CN1CCN(C2=Nc3cc(Cl)ccc3Nc3ccccc32)CC1 | inactive
15 | CCCCCCCCCCCCCCC1CO1 (stereo not given) | inactive
16 | C=CC(C)(CCC=C(C)C)OC(=O)c1ccccc1 (stereo not given) | inactive
17 | NCc1ccccc1 | inactive
18 | O=C(O)COC(=O)Cc1ccccc1Nc1c(Cl)cccc1Cl | inactive
19 | CCCCOc1cc(C(=O)OCCN(CC)CC)ccc1N | inactive
20 | Oc1ccc(O)c2c(O)cccc12 | inactive

Row | SMILES | Potency
21 | O=C1CCCCCO1 | inactive
22 | CC1(C)[C@H]2CC[C@]1(C)[C@H](O)C2 | inactive
23 | O=C(/C=C/c1ccc(O)c(O)c1)O[C@@H]1C[C@](O)(C(=O)O)C[C@@H](O)[C@H]1O | inactive
24 | CCCCOC(O)CC (stereo not given) | inactive
25 | NC(N)=N/N=C/c1c(Cl)cccc1Cl | inactive
26 | OCC1CC2CC1C1CCC(CO)C21 (stereo not given) | inactive
27 | Nc1nc(N)c(-c2ccccc2)s1 | inactive
28 | CC(=O)/C(C)=C/C1C(C)=CCCC1(C)C (stereo not given) | inactive
29 | CCCCCCCCCC=O | inactive
30 | NCCCOCCOCCOCCCN | inactive
31 | CC(O)C1CCCCC1 (stereo not given) | inactive
32 | CCCC[C@H]1CN(CC2CCOCC2)C(=O)OC12CCN(C1(C)CCN(C(=O)c3c(C)ncnc3C)CC1)CC2 | inactive
33 | CC(=O)OC/C=C/c1ccccc1 | inactive
34 | CCC(C)N(C)C(=O)c1cc2ccccc2c(-c2ccccc2Cl)n1 (stereo not given) | inactive
35 | CCCCCCCCCCCCCCCC(=O)OC/C=C(C)/C=C/C=C(C)/C=C/C1=C(C)CCCC1(C)C | inactive
36 | CCN(CC)CCOC(=O)C1(c2ccccc2)CCCC1 | inactive
37 | CC[C@]12CCCN3CCc4c(n(c5ccccc45)C(=O)C1)[C@@H]32 | inactive
38 | CCCCCOC(=O)c1ccc(O)cc1 | inactive
39 | CC(=O)c1c(C)c([N+](=O)[O-])c(C(C)(C)C)c([N+](=O)[O-])c1C | inactive
40 | CCCCCC(CO)CCC (stereo not given) | inactive

Reference: PubChem BioAssay (Tox21)
